A selection: hits, their analogues and other compounds. The true share with any hit is near 12%.
SARS PLpro yeast-1: blocks SARS-CoV papain-like protease in a yeast assay. Potency, µM (series often up to 32.9 µM), inactives show at the highest dose activity, positive = growth rescue, hits mostly activators. hit rate 0.19% among 330,000. S. cerevisiae expressing SARS-CoV PLpro, growth rescue. AID 485353; calls by dose curve; note: potency is the fitted concentration of half-maximal effect; 0% is about no effect; nearly all actives have a fitted effect of over 55% in size
Sm TGR inh: inhibitors of Schistosoma mansoni thioredoxin glutathione reductase; purified TGR, DTNB reduction, TNB absorbance 405 nm; Potency, µM (series often up to 114 µM), for the others: at the highest dose activity change, negative = inhibition, hits mostly inhibitors; hit rate 3% among 360,000; AID 485364; note: potency is the fitted concentration of half-maximal effect; % is set by controls: 0 for no effect and ±100 for the full control effect; nearly all actives have a fitted effect of over 60% in size
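TGR 20 nM + NADPH 100 uM (dispensed conc.), cpd preinc 15 min RT; start with NADPH (500 uM addition) then DTNB (15 mM addition). Kinetic TNB absorbance, 405 nm filter. Four-parameter Hill fit across titration.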
Pf growth 48h: inhibits P. falciparum growth in the first generation, 48 h; P. falciparum luciferase growth in erythrocytes, 48 h; Potency, µM (top dose mostly 28.7 µM), without a hit: at the highest dose activity change, negative = inhibition, hits mostly inhibitors; hit rate 5.9% among 310,000; AID 504832; note: potency is the fitted concentration of half-maximal effect; % is set by controls: 0 for no effect and ±100 for the full control effect
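A one-generation exposure of luciferase-tagged malaria parasites in RPMI 1640/Albumax erythrocyte culture, 37 C and 5% CO2. Inhibition is inferred from decreased luminescence after adding detection reagent.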
Pf growth 96h: inhibits malaria parasite growth, 96 h; P. falciparum luciferase reporter growth, 96 h; Potency, µM (titrated, usually from 28.7 µM), without a hit: at the top dose activity change, negative = inhibition, most hits filed as inhibitors; hit rate 6.9% among 320,000; note: potency is the fitted concentration of half-maximal effect; % is set by controls: 0 for no effect and ±100 for the full control effect
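Two-generation exposure (96 h) targets delayed-death phenotype. Reporter parasites carrying integrated firefly luciferase, in red cells at 2% hematocrit and 0.05% parasitemia final, kept at 37 C, 5% CO2; luminescence loss indicates inhibition.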
SARS PLpro yeast-2: Rescues yeast growth by inhibiting SARS-CoV PLpro. AID 652038. calls only. hit rate 19% among 1,000. shares compounds with SARS PLpro yeast-1. yeast expressing SARS-CoV PLpro, growth phenotype rescue; call rule not given here
Numbers without * were called inactive; i = inactive; ? = inconclusive; . = not tested or not shown; + = active, no number; [ ] = another dose, or the depositor's remark. Unless noted, calls come from the whole dose curve; as a rule, active = well fitted curve in the direction sought with a large enough effect; inconclusive = small, poorly fitted or top-dose-only effect, or another doubt; inactive = no such curve, though single readings can be large; an effect the other way counts as inactive or inconclusive.

SMILES	SARS PLpro yeast-1	Sm TGR inh	Pf growth 48h	Pf growth 96h	SARS PLpro yeast-2
CNC(=S)N/N=C(\C)c1cccc([N+](=O)[O-])c1	13µM*	-16%	4%	17%	i
COc1cccc2c1O/C(=N\O)C(C(=O)Nc1cccc(Br)c1)C2 (stereo not drawn)	0%	4%	-21%[0.00184 µM]	18%	.
Cc1ccc(OCCCCn2c(CCNC(=O)C(C)(C)C)nc3ccccc32)cc1	.	-2%	.	.	.
O=C(/C=C/c1ccc(S(=O)(=O)N2CCOCC2)cc1)NC(=S)Nc1ccc(Cl)cc1Cl	0%	1%	?	-28%	.
C/C(=N\NC(=O)c1ccc(Cn2cc([N+](=O)[O-])cn2)o1)c1cccc(NC(=O)C(C)C)c1	3%	3%	-22%	?	.
Cc1cccc(N2CCN(C(=O)c3ccc(S(=O)(=O)N(C)c4ccccc4)cc3)CC2)c1C	3%	.	.	.	.
NC(=S)N/N=C\c1c2ccccc2cc2ccccc12	14µM*	-16%	-3%	-16%	i
Cc1ccc(S(=O)(=O)N(Cc2ccc(C(F)(F)F)cc2)C(=O)N2CCN(C)CC2)cc1	-5%	2%	-1%	29%	.
COCC(C)N1CCC(Oc2ccc(C(=O)N3CCCC3)cc2)CC1 (stereo not drawn)	?	-12%	-11%	31%	.
C=CCN(CC=C)C(=S)NC(=O)/C=C/c1ccccc1	2.8µM*	0%	-2%	-23%	i
Cc1sc2ncnc(N3CCCCC3)c2c1C	7%	-9%	0%	.	.
C/C(=N\NC(=O)c1cc(-c2cccnc2)nc2ccccc12)c1ccccc1O	10µM*	-6%	6.6µM*	?	+
COC(=O)Nc1ccc(S(=O)(=O)Nc2ccc(O)cc2)cc1	?	8%	?	45%	i
COc1cc([N+](=O)[O-])cc(/C=N/NC(=O)C(C)Nc2cccc3ccccc23)c1O (stereo not drawn)	10µM*	-18%	?	36%	?
CN1CCc2c(c3ccccc3n2C)C1	0%	-10%	46%	?	.
Cc1nnc(SCC(=O)NNC(=O)C(C)C)[nH]c1=O	22µM*	1%	18%	12µM*	i
O=C(Cn1nnc(-c2ccccc2F)n1)Nc1ccc2c(c1)OCO2	?	6%[11.4 µM]	.	22%	i
Cc1ccc(OCc2nc(C#N)c(NCc3ccc4c(c3)OCO4)o2)cc1	-10%	-5%	-15%	12%	.
COc1ccc(NC(=O)Cn2cnc3ccc(S(=O)(=O)N4CCC(C)CC4)cc3c2=O)cc1OC	.	18%	.	.	.
O=C(NCC(c1cccnc1)N1CCc2ccccc21)c1cccc(F)c1 (stereo not drawn)	.	1%	.	.	.
COc1ccc(/C=N/NC(=O)Cc2n[nH]c(=O)[nH]c2=O)cc1	2%	-1%	8%	36%	.
CN1CCN(c2nc3c(c(=O)[nH]c(=O)n3C)n2CCSc2nnnn2-c2ccccc2)CC1	1%	-4%	-1%	5%	.
O=C(c1ccco1)N1CCCC(c2nc3c(nnn3Cc3cccc(Cl)c3)c(=O)[nH]2)C1 (stereo not drawn)	7%	8%	?	52%	.
COc1ccc(-c2cc(C#N)nc(N3CCN(C)CC3)n2)cc1	13%	22%	-8%	?	.
CCOc1ccc(-c2c(C(=O)N/N=C/c3ccc(OC)cc3)nnn2-c2nonc2N)cc1	20µM*	2%	-5%	2%	i
SMILES	SARS PLpro yeast-1	Sm TGR inh	Pf growth 48h	Pf growth 96h	SARS PLpro yeast-2
Cc1ccc(NC(=O)CNc2cccc(S(=O)(=O)N3CCCCC3)c2)cc1F	1%	-12%	?	?	.
COC(=O)C1=C(C)N(Cc2ccccc2)C(=O)N[C@H]1c1cccc(C(F)(F)F)c1	-3%	-1%	?	?	.
COc1ccc(NC(=O)N2CCC(n3nnc4cc(C)ccc43)CC2)cc1	?	-5%	?	?	i
CCOC(=O)c1nc(N)c(C(=O)OCC)[nH]1	5%	16%	16%	.	.
CCCCOC(=O)c1cccc(NC(=O)c2cc3ccccc3o2)c1	.	4%	.	.	.
Cc1ccc(Nc2nnc(SC(C)C(=O)Nc3c(C)n(C)n(-c4ccccc4)c3=O)s2)cc1 (stereo not drawn)	2.8µM*	3%	-20%	0%	i
O=C(N/N=C\c1c(O)ccc2ccccc12)c1ccc(Cn2cccn2)o1	?	-6%	?	?	i
O=C(NC(=S)Nc1ccccc1Br)C1CCCCC1	21%	.	.	.	.
COc1ccccc1NC(=S)N1CCN(c2ccccc2F)CC1	5%	1%	15%	-15%	.

Compound activity: PubChem BioAssay, National Center for Advancing Translational Sciences (NCATS)
